# According to PubChem BioAssay (EPA / NIEHS):
# The source made the active and inactive calls. Rule for the calls: active = hit-call score of the fitted dose curve at least 0.9, where 1 is the maximum; inactive = score below 0.9.
# Read-out: Ezrin (EZR), EZR (gene 7430)
# Assay: LTEA_HepaRG_EZR: Life Technologies and Expression Analysis (LTEA) Assay for Ezrin (EZR) using HepaRG (AID 2283491)
# Conditions: mRNA level, 48 h; actives raise or lower the signal
# Procedure: It is a marker of Cellular remodeling.Data from the assay component LTEA_HepaRG_EZR was analyzed into 1 endpoint. This assay endpoint, LTEA_HepaRG_EZR, was analyzed with bidirectional fitting relative to DMSO as the negative control and baseline of activity. Using a type of inducible reporter, measures of mRNA induction for gain or loss-of-signal activity can be used to understand regulation of transcription factor activity. To generalize the intended target to other relatable targets, this assay endpoint is annotated to the membrane protein intended target family, where the subfamily is Cellular remodeling.
# A total of 1060 chemcials from the ToxCast library were tested in eight-point concentration-response experiments. Cell culture and cytotoxicity assays were conducted at Thermo Fisher Scientific's Custom Services facility (Madison, WI). A single lot of human HepaRG cells (Thermo Fisher Scientific, Frederick, MD) was used for the cell culture experiments. 96-well format collagen type I coated plates of human HepaRG cells were prepared using established methods. Briefly, cryopreserved HepaRG cells were thawed, plated at a density of approximately 100,000 cells/well in HepaRG Thaw, Plate, and General Purpose media (HPRG770, Thermo Fisher Scientific), and incubated for 48 hours. 0.5% DMSO was selected as vehicle control to balance the requisite need of DMSO in HepaRG cultures to maintain differentiation (for example, baseline metabolism, proportions of hepatocytes vs. cholangiocytes), while enabling further hepatic receptor pathway activation (for example, PXR and CAR) in response to chemical exposure. 48 hours after plating, the culture medium was replaced with HepaRG Serum-Free Incudtion Media. Cells were exposed to each test chemical in duplicate and maintained in CO2 incubators for another 48 hours. Chemical plates were thawed to room temperature and 200x concentrations of treatment groups were prepared. 8-point conentration-reponse curves were made with the highest exposure at 100 uM, followed by half-log dilutions, all in 0.5% DMSO. Each test plate contained variouse controls, induction positive controls (1mM phenobarbital), cytotoxicity positive controls ([…] aflatoxin B1), vehicle controls (0.5% DMSO), and total lysis controls (0.5% DMSO). Cell morphology images were taken using an Essen IncuCyte FLR automated microscope, with six 96-well plates imaged in about 24 minutes. Images were captured and exported and JPEG files. Spent culture media was transfered to black-well plates for the LDH assay, and remaining media was sorted at -80 C for later use. Cells were treated with RLT buffer and frozen until shipped for gene expression analysis. Total RNA was isolated from the cell suspension in 75 uL of Buffer RLT (Qiagen, Germantown, MD 20874) by Quintiles/Expression Analysis (Durham, NC) using a custom isolation procedure. Total RNA from each plate well was transferred to a preamplification plate. Fluidigm's 96.96 Dynamic ArrayTM (Fluidigm, Amsterdam, the Netherlands) technology was used for gene expression analyses by quantitative reverse transcription polymerase chain reaction (qRT-PCR, performed by Quintiles/Expression Analysis, Durham, NC)89. Standard TaqManTM Assays (Applied Biosystems/ThermoFisher Scientific, Foster City, CA) were used to assess the expression of 93 genes selected based on their selectivity and sensitivity to important hepatic receptors known to be modulated by environmental chemicals; importance in human hepatocyte functionality; and hepatotoxicity. Three "housekeeping" endogenous control genes were also included and used for normalization: actin beta (ACTB), Glyceraldehyde 3 phosphate dehydrogenase (GAPDH) and RNA Polymerase II Subunit A (POLR2A). qRT-PCR was conducted according to the manufacturer's protocol.
Compound,outcome,AC50
CC(C)(C)c1ccccc1O,inactive,–
COc1ccccc1N,inactive,–
N#Cc1cccnc1,inactive,–
OCCN(CCO)CCO,inactive,–
CN(C)C(=S)S,inactive,–
Clc1cccc(Cl)c1,inactive,–
O=C(O)C1(c2ccc3c(c2)OC[C@H](Cc2ccc(-c4ccccc4)cc2)[C@H]3O)CCCC1,–,63.1 µM (active)
CCCCCCCCCCCCc1cccc(S(=O)(=O)O)c1,inactive,–
Oc1cc(Cl)c(Cl)cc1Cl,inactive,–
CC(C)O.CC(C)O.OCCN(CCO)CCO.OCCN(CCO)CCO.[Ti],inactive,–
O=C(N[C@H]1CN2CCC1CC2)c1ccc2c(c1)OCCO2,inactive,–
Cc1cc(C)cc(C)c1,inactive,–
Clc1cccc(Cl)c1Cl,inactive,–
Oc1c(Cl)cc(Cl)cc1Cl,inactive,–
